# Test results reported in PubChem BioAssay (NCI).
# Compounds without any hit were thinned out: in the full panel of roughly 79,000, 15% have a hit. Unmarked numbers belong to inactive results. Calls of active or inactive are those of the source. No stated cut-off is given here; in the data, active means growth inhibition above about 70%; inactive means the rest.
# Assays:
# [1] = NCI Yeast Anticancer Drug Screen. Data for the rad50 strain (AID 155);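 further: 0% = growth of vehicle-only cultures of the same strain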; conditions: S. cerevisiae rad50 strain growth inhibition, stronger effect = higher value
# Method in brief: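 A DNA repair-deficient yeast mutant serves as the test organism; compound-induced growth inhibition is calculated against vehicle-treated cells.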
# [2] = NCI Yeast Anticancer Drug Screen. Data for the mec2-1 strain (AID 157); conditions: S. cerevisiae mec2-1 strain, stronger effect = higher value
# Method in brief: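 Compounds were applied to mec2-1 yeast cells. Their growth was then compared with that of vehicle-treated cultures to give growth inhibition.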
# [3] = NCI Yeast Anticancer Drug Screen. Data for the sgs1 mgt1 strain (AID 161);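 further: 0% = growth of cultures given vehicle only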; conditions: S. cerevisiae sgs1 mgt1 strain, stronger effect = higher value
# Method in brief: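 Growth of a repair-deficient yeast mutant was monitored after compound treatment and expressed as inhibition relative to vehicle-treated cultures.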
# [4] = NCI Yeast Anticancer Drug Screen. Data for the cln2 rad14 strain (AID 165);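 further: 0% = growth equal to vehicle treated cultures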; conditions: S. cerevisiae cln2 rad14 strain, stronger effect = higher value
# Method in brief: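 Strain: cln2 rad14 yeast, altered in cell cycle control and DNA damage repair. Read-out: growth inhibition vs vehicle.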
# [5] = NCI Yeast Anticancer Drug Screen. Data for the bub3 strain (AID 167); conditions: S. cerevisiae bub3 mutant strain, stronger effect = higher value
# Method in brief: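 Inhibition values come from growth of compound-treated mutant yeast normalised to vehicle-treated controls.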
# [6] = NCI Yeast Anticancer Drug Screen. Data for the mlh1 rad18 strain (AID 175); conditions: S. cerevisiae mlh1 rad18 strain growth inhibition, stronger effect = higher value
# Method in brief: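 A repair-deficient yeast strain is exposed to test compound, and growth is scored relative to vehicle-treated controls.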
# [7] = at 5.0 µM (retest, dose inferred, filed as 0.5)
# [8] = at 50.0 µM (retest, dose inferred, filed as 5.0)
SMILES,"growth inhibition [1, 7]","growth inhibition [1, 8]",growth inhibition ([1]; at 50.0 µM),"growth inhibition [2, 7] [%]","growth inhibition [2, 8]",growth inhibition ([2]; at 50.0 µM),"growth inhibition [3, 7]","growth inhibition [3, 8]",growth inhibition ([3]; at 50.0 µM),"growth inhibition [4, 7]","growth inhibition [4, 8]",growth inhibition ([4]; at 50.0 µM),"growth inhibition [5, 7]","growth inhibition [5, 8]",growth inhibition ([5]; at 50.0 µM),"growth inhibition [6, 7]","growth inhibition [6, 8]",growth inhibition ([6]; at 50.0 µM)
O=C(O)CCCCC1CCCCC1.[Cu+2],31%,94% (active),14.7%,23,90% (active),-3.1%,13%,93% (active),36%,8%,30%,0.9%,17%,91% (active),6.2%,19%,94% (active),1.85%
Cc1cc(NS(=O)(=O)c2ccc(Nc3c4ccccc4nc4c(C(=O)NC(CO)(CO)CO)cccc34)cc2)no1,-1%,17%,75.2% (active),-5,-10%,23.9%,-1%,-3%,-1.6%,-21%,17%,71.5% (active),0%,-6%,6.25%,-2%,19%,74% (active)
COC1=CC(=O)c2c(O)c3c(c(O)c2C1=O)C[C@](C)(O)C[C@@H]3O,27%,93% (active),84.7% (active),14,94% (active),79.8% (active),12%,91% (active),85.6% (active),0%,29%,47.7%,36%,93% (active),83.8% (active),33%,96% (active),84.5% (active)
CC1C=C(COC(=O)Nc2ccccc2)ON1c1ccccc1 (configuration not stated),-2%,97% (active),98.2% (active),-3,96% (active),98% (active),-2%,97% (active),98.2% (active),-4%,95% (active),98.3% (active),-8%,93% (active),98.5% (active),-1%,97% (active),97.8% (active)
CC#CS(=O)(=O)c1ccccc1,1%,40%,74.7% (active),-1,52%,85.5% (active),10%,81% (active),80.7% (active),3%,23%,13.9%,0%,19%,6.35%,36%,87% (active),66.6%
CCCCCC/C=C\CCCCCCCCCC1=C(CN2CCN(C)CC2)C(=O)C=C(OC)C1=O,24%,97% (active),89.2% (active),24,98% (active),91.8% (active),99% (active),98% (active),90.3% (active),97% (active),98% (active),89.2% (active),99% (active),98% (active),91% (active),54%,97% (active),88.8% (active)
O=C1c2ccccc2-c2ccccc2C(=O)C1(Br)Br,-5%,8%,89.8% (active),-1,-5%,91.1% (active),3%,-11%,88.3% (active),-8%,-4%,47.3%,-7%,-18%,66.7%,0%,-7%,96.4% (active)
CN(C)C(=O)SC1=C(c2c(Cl)cccc2Cl)C(=O)c2ccccc21,41%,74% (active),66.3%,32,69%,74.5% (active),53%,80% (active),89.7% (active),33%,61%,87.8% (active),32%,71% (active),85.9% (active),82% (active),93% (active),82.8% (active)
Cc1c2cc[n+](C)cc2c(C)c2c1sc1ccccc12,21%,97% (active),39.4%,-2,98% (active),91.2% (active),18%,99% (active),90.8% (active),4%,97% (active),91.5% (active),16%,99% (active),92.7% (active),8%,97% (active),91.5% (active)
CN(C)CC(CN(C)C)C(=O)c1ccc(Oc2ccc(Cl)c(Cl)c2)cc1,18%,96% (active),93.9% (active),8,97% (active),96.8% (active),29%,98% (active),96.7% (active),4%,95% (active),93.5% (active),6%,98% (active),94.8% (active),21%,96% (active),96.3% (active)
CCCCN(CCCC)Cc1cc(Nc2c3ccc(Cl)cc3nc3ccc(OC)cc23)ccc1O,4%,91% (active),79.2% (active),10,56%,86.7% (active),-19%,95% (active),75.4% (active),-4%,23%,89.5% (active),-3%,36%,58.4%,7%,79% (active),98.1% (active)
O=C1c2cccnc2-c2nccc3c2c1nc1cc(Br)ccc13,61%,98% (active),88.7% (active),44,99% (active),92.2% (active),94% (active),98% (active),89.9% (active),28%,97% (active),88.2% (active),88% (active),98% (active),89.2% (active),58%,98% (active),77.2% (active)
COc1cc2c(c(OC)c1OC)-c1ccc(SC)c(=O)cc1[C@@H](NC1OC(COC(C)=O)C(OC(C)=O)C(OC(C)=O)C1OC(C)=O)CC2 (some centres not stated),0%,-3%,-1.6%,-1,-3%,2.55%,1%,5%,9.45%,3%,-14%,74.2% (active),0%,-7%,0.9%,0%,-3%,7.15%
S=C(NC(=S)Nc1ccc(Cl)cc1)Nc1ccc(Cl)cc1,4%,-4%,68%,1,2%,61.9%,5%,8%,72.1% (active),-9%,-8%,50.8%,-4%,2%,77.6% (active),20%,10%,78.7% (active)
Cc1nc2sc3c(c2c2nnnn12)CCCC3,2%,28%,6.6%,8,29%,16.9%,24%,74% (active),53%,4%,23%,-6.5%,3%,11%,27.6%,7%,31%,9.45%
CCCCCCCN=C(N)c1ccc(C(=O)OCc2ccccc2)cc1,1%,86% (active),99.5% (active),-12,76% (active),99.8% (active),5%,95% (active),99.8% (active),-2%,80% (active),99.4% (active),0%,77% (active),99.4% (active),6%,94% (active),99.7% (active)
Cc1ccc(O)c2c(NCCCCCCNc3cc(C)[n+](C)c4c(C)ccc(O)c34)cc(C)[n+](C)c12,-1%,87% (active),89% (active),0,76% (active),90.4% (active),-1%,71% (active),92.7% (active),5%,60%,72.7% (active),-6%,76% (active),77.5% (active),-2%,84% (active),90.2% (active)
C=C(c1ccccc1)[N+](=O)[O-],94% (active),99% (active),99.2% (active),63,99% (active),99.4% (active),59%,99% (active),99.6% (active),37%,99% (active),99.1% (active),67%,99% (active),99.3% (active),67%,100% (active),99.2% (active)
CN(C)CCC(/C=C/c1ccccc1)=N\Nc1ccc(Cl)cc1Cl,66%,87% (active),99.5% (active),32,94% (active),99.5% (active),47%,91% (active),99.4% (active),66%,88% (active),98.7% (active),80% (active),90% (active),98.8% (active),78% (active),91% (active),99.5% (active)
